Screens: PubChem BioAssay, several laboratories
An excerpt weighted towards active compounds, which were near 5.2% of everything screened.
Yeast superoxide = reduction of superoxide in aged yeast, primary screen, HTS | AID 2690, 2010 | 330,000 compounds, 0.18% hits | S. cerevisiae aged cells, superoxide DHE fluorescence; hits give low values | superoxide response (% of plate mean), % at 10 µM;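 active means superoxide response under a set limit, about three screen SD below normal, cut at about 65% in these data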;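 further: yeast aged for seven days with compound at 30 °C before DHE staining; 100% = average MFI of all compound-treated wells on the plate with controls excluded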
A3G deaminase = APOBEC3G DNA deaminase inhibitors, primary screen, biochemical, fluorescence, single-stranded DNA substrate, uHTS. recombinant A3G, ssDNA deamination FAM/TAMRA fluorescence. inhibition, % at 20 µM. 330,000 compounds, 0.28% hits. DNA dC->dU-editing enzyme APOBEC-3G (Homo sapiens), Q9HC16;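 active means inhibition of at least 40% at 20 µM, with no more than 30% in the related APOBEC3A deaminase screen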;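 further: plate controls were DMSO wells with A3G for no effect and wells lacking A3G enzyme for full effect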
ALR H2O2 inh = inhibitors of human ALR sulfhydryl oxidase, primary screen, biochemical, H2O2 detection, HRP-luminol luminescence, single point; 290,000 compounds, 3.8% hits; purified ALR, DTT oxidation; FAD-linked sulfhydryl oxidase ALR (Homo sapiens), P55789; inhibition, % (no concentration beside the values);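 active means mean replicate inhibition above about 79%, with every replicate also reaching it, limit read from the data; inconclusive means only one of the two criteria met; inactive means mean below limit and not every replicate reaching it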
CendR NRP1 mod = modulators of CendR peptide binding to NRP-1, primary screen, biochemical, fluorescence polarization, uHTS; Neuropilin-1 (Homo sapiens), O14786; FAM-RPARPAR peptide binding to NRP-1; inhibition, % at 25 µM; 360,000 compounds, 0.85% hits; AID 602438, 2012;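 active means inhibition or corrected inhibition above about 18%, plus a signal ratio from 0.5 to 1.5, limit read from the data, passing the limit was not always enough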
A3A deaminase = APOBEC3A ssDNA deaminase inhibitors, primary screen, selectivity assay for APOBEC3G inhibitor project, biochemical, FAM/TAMRA oligo cleavage fluorescence; DNA dC->dU-editing enzyme APOBEC-3A (Homo sapiens), P31941; recombinant A3A, FAM/TAMRA ssDNA deamination fluorescence; inhibition, % at 20 µM; 330,000 compounds, 0.41% hits;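 active means at least 40% inhibition at 20 µM here, with at most 30% in a related deaminase screen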;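 further: plate controls were A3A with DMSO for no effect and wells lacking A3A enzyme for full effect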
Target sequence (P31941 whole entry, looked up): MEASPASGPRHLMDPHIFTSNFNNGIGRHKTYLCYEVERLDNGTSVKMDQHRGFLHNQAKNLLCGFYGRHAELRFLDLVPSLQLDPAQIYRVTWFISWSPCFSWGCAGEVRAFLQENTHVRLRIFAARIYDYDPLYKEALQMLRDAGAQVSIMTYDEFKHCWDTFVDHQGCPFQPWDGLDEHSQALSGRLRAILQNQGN
PfM18AAP inh-1 = PfM18AAP inhibitors, malaria aminopeptidase, primary screen, biochemical, QFRET, recombinant enzyme | M18 aspartyl aminopeptidase (Plasmodium falciparum 3D7) | inhibition, % at 7.35 µM | AID 1822, 2009 | H-Glu-NHMec fluorogenic cleavage | 290,000 compounds, 1.2% hits;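 active means inhibition above the campaign mean inhibition over all tested compounds plus 3 SD, cut at about 28% in these data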;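 further: 0% = plate median of test compound wells and 100% = 2 mM ZnCl2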
PfM18AAP inh-2 = PfM18AAP inhibitors, malaria aminopeptidase, confirmation, biochemical, QFRET, recombinant enzyme, triplicate | H-Glu-NHMec fluorogenic cleavage | shares compounds with PfM18AAP inh-1 | inhibition, % at 7.35 µM | 2,400 compounds, 28% hits;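 active means mean inhibition over replicate wells above the hit cutoff set for the earlier primary screen, cut at about 29% in these data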;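 further: 0% = median of test compound wells and 100% = 2 mM ZnCl2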
CTSL1 counter = cathepsin L1 inhibitors, retest, confirmation, counter-screen for PFM18AAP inhibitor project, biochemical, QFRET, triplicate. shares compounds with PfM18AAP inh-1. purified cathepsin L1, Z-Leu-Arg-MCA fluorescence. inhibition, % at 5.96 µM. 2,400 tested, under 10 active. AID 2178, 2009;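 active means average inhibition across replicates above the hit cutoff set in the earlier primary screen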;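 further: 0% = median of test compound wells and 100% = Z-Phe-Ala-diazomethylketone 1 µM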
Target sequence (P07711 whole entry, looked up): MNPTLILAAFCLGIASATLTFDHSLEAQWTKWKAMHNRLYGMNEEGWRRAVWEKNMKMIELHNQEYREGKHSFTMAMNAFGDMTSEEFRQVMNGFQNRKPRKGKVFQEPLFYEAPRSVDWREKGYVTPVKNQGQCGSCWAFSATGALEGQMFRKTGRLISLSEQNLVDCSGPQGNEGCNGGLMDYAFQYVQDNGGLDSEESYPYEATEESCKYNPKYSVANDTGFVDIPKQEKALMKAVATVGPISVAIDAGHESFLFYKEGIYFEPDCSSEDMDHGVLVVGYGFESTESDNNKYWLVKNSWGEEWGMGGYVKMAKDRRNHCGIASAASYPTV
Active calls of the source: *; ! = a repeat was not active.

What do the screens show for `Cc1[nH]c2ccc(C(=O)N3CCN(c4ccccc4Cl)CC3)cc2c1C`?
Yeast superoxide: 85.5; A3G deaminase: 2.3; ALR H2O2 inh: 2.4; CendR NRP1 mod: 10.0; A3A deaminase: -3.3; PfM18AAP inh-1: -11.0

How did CCCN1C(=O)/C(=C\C=C2/Sc3ccccc3N2CC)SC1=S do in these assays?
PfM18AAP inh-1: -12.8

Results for CC(C)c1ccc(-c2cc(C(=O)N3N=C(C(F)F)CC3(O)C(F)F)c3ccccc3n2)cc1 (stereo not given) ?
Yeast superoxide: 86.7; A3G deaminase: -3.1; ALR H2O2 inh: -1.0; CendR NRP1 mod: -8.3; A3A deaminase: 0.7; PfM18AAP inh-1: -7.6

Results for O=C(O)c1ccc(NS(=O)(=O)c2ccc(N3CCCC3)c([N+](=O)[O-])c2)cc1 ?
Yeast superoxide: 111.4; A3G deaminase: -13.7; CendR NRP1 mod: 14.3; A3A deaminase: -2.8; PfM18AAP inh-1: 0.6

Results for Cc1oc(/N=C/c2ccccc2)c(C#N)c1C ?
Yeast superoxide: 103.7; A3G deaminase: -5.4; ALR H2O2 inh: -2.2; CendR NRP1 mod: 0.3; A3A deaminase: -3.0; PfM18AAP inh-1: 1.1

Results for Oc1ccc(-c2csc(Nc3cccc4ccccc34)n2)cc1O ?
Yeast superoxide: 100.1; A3G deaminase: 1.2; ALR H2O2 inh: 73.2; CendR NRP1 mod: 2.6; A3A deaminase: -2.4; PfM18AAP inh-1: 54.6*; PfM18AAP inh-2: 24.8; CTSL1 counter: -13.1

How did COc1cc(Cl)ccc1NC(=S)N(CCCN1CCOCC1)Cc1cn(C)c2ccccc12 do in these assays?
Yeast superoxide: 96.7; A3G deaminase: 10.0; ALR H2O2 inh: -1.4; CendR NRP1 mod: -8.2; A3A deaminase: 0.9; PfM18AAP inh-1: 31.9*; PfM18AAP inh-2: -0.6; CTSL1 counter: 2.8

Results for Oc1ccc(/C=N/N2CCCCC2)cc1O ?
Yeast superoxide: 91.0; A3G deaminase: 1.3; ALR H2O2 inh: 98.8*; CendR NRP1 mod: 10.8; A3A deaminase: -0.4; PfM18AAP inh-1: 65.6*; PfM18AAP inh-2: 32.0*; CTSL1 counter: -2.1

What do the screens show for `Cc1cccnc1Nc1nc(-c2ccc(O)c(O)c2)cs1`?
Yeast superoxide: 82.8; A3G deaminase: -7.2; ALR H2O2 inh: 99.4*; CendR NRP1 mod: 3.7; A3A deaminase: -2.9; PfM18AAP inh-1: 79.1*; PfM18AAP inh-2: 55.2*; CTSL1 counter: 3.8

What do the screens show for `Cc1ccc(S(=O)(=O)N/N=C/c2cc([N+](=O)[O-])ccc2O)cc1[N+](=O)[O-]`?
Yeast superoxide: 106.2; A3G deaminase: -7.4; ALR H2O2 inh: 28.0; CendR NRP1 mod: -14.8; A3A deaminase: -5.1; PfM18AAP inh-1: 9.4

Results for CCOc1ccc(/C=N/Nc2nc(=O)[nH]nc2C)cc1OC ?
Yeast superoxide: 84.2; A3G deaminase: -4.5; ALR H2O2 inh: -0.3; CendR NRP1 mod: 3.6; A3A deaminase: -2.2; PfM18AAP inh-1: -0.7

What do the screens show for `COC(=O)c1ccccc1CSc1nsc(/C=C/N(C)C)c1C#N`?
Yeast superoxide: 104.0; A3G deaminase: 2.5; CendR NRP1 mod: -108.3; A3A deaminase: -4.0; PfM18AAP inh-1: 48.0*; PfM18AAP inh-2: 6.0; CTSL1 counter: 2.0

What do the screens show for `CC(C(=O)Nc1cc([N+](=O)[O-])ccc1Cl)N1CCN(c2ccccc2)CC1` (stereo not given)?
Yeast superoxide: 102.7; A3G deaminase: -5.8; ALR H2O2 inh: 1.7; CendR NRP1 mod: -5.2; A3A deaminase: -2.5; PfM18AAP inh-1: -9.7

What do the screens show for `CCC(C)Sc1ccc(-c2nc3cnccn3c2NC2CCCCC2)cc1` (stereo not given)?
Yeast superoxide: 102.8; A3G deaminase: -0.8; CendR NRP1 mod: -32.6; A3A deaminase: -1.7

Results for COc1ccc2sc(C)[n+](C)c2c1 ?
Yeast superoxide: 108.4; A3G deaminase: 14.6; ALR H2O2 inh: 71.8; CendR NRP1 mod: -11.3; A3A deaminase: 25.5; PfM18AAP inh-1: 43.2*; PfM18AAP inh-2: -12.2; CTSL1 counter: -1.9

How did COc1ccc(C(=O)NC2CCCCC2)cc1S(=O)(=O)N1CCOCC1 do in these assays?
Yeast superoxide: 91.6; A3G deaminase: -3.8; ALR H2O2 inh: -1.7; CendR NRP1 mod: 8.5; A3A deaminase: 4.2; PfM18AAP inh-1: -10.7

How did CSc1ccc(C(=S)N2CCN(CCO)CC2)cc1 do in these assays?
Yeast superoxide: 80.3; A3G deaminase: 8.3; ALR H2O2 inh: -21.4; CendR NRP1 mod: -2.8; A3A deaminase: -4.2; PfM18AAP inh-1: 32.9*; PfM18AAP inh-2: 7.3; CTSL1 counter: 0.0

Results for COc1cccc(/C=N/Nc2ccnc(=O)[nH]2)c1O ?
Yeast superoxide: 103.0; A3G deaminase: -5.0; ALR H2O2 inh: 13.7; CendR NRP1 mod: 10.2; A3A deaminase: -1.6; PfM18AAP inh-1: 43.0*; PfM18AAP inh-2: -11.9; CTSL1 counter: 2.3

How did CCN1CCN(C(=S)c2ccc(OCC(=O)NCc3ccccc3)cc2)CC1 do in these assays?
Yeast superoxide: 97.1; A3G deaminase: -9.9; ALR H2O2 inh: 5.2; CendR NRP1 mod: -8.0; A3A deaminase: -8.4; PfM18AAP inh-1: 38.6*; PfM18AAP inh-2: -7.4; CTSL1 counter: 3.2

Results for CCCCN(C)CCCNC(=O)c1cn(CC)c2ccc(S(=O)(=O)N3CCOCC3)cc2c1=O ?
Yeast superoxide: 115.1; A3G deaminase: -0.9; ALR H2O2 inh: -2.1; CendR NRP1 mod: 10.4; A3A deaminase: -0.1; PfM18AAP inh-1: -8.3

What do the screens show for `OC1(c2ccccc2)CCN(Cc2ccccc2)C2CCCCC21` (stereo not given)?
Yeast superoxide: 81.7; A3G deaminase: -6.3; CendR NRP1 mod: 6.5; A3A deaminase: 3.8; PfM18AAP inh-1: -3.5

Results for Oc1ccc(-c2cn3ccccc3n2)cc1O ?
Yeast superoxide: 98.5; A3G deaminase: -10.8; ALR H2O2 inh: 98.8*; CendR NRP1 mod: -1.2; A3A deaminase: -4.4; PfM18AAP inh-1: 69.7*; PfM18AAP inh-2: 58.4*; CTSL1 counter: -1.7

Results for CCOc1cc(/C=C2\CN(C)C/C(=C\c3ccc(O)c(OCC)c3)C2=O)ccc1O ?
Yeast superoxide: 98.1; A3G deaminase: 4.5; CendR NRP1 mod: 10.2; A3A deaminase: 7.2; PfM18AAP inh-1: 44.0*; PfM18AAP inh-2: 10.3; CTSL1 counter: 7.4
